These results are taken from PubChem BioAssay (NCI).

Structures are written as SMILES. About 83,000 compounds went through this panel and 20% of them were active in at least one assay; those are over-represented in the sample as a whole.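 Method: cells in 96-well plates; compound added at one concentration; 48 h incubation; percent growth measured; values under 10 scored active.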 Unmarked numbers belong to inactive results. Activity calls are given as the source filed them.

Among the test systems are DU-145 prostate; K-562 leukemia; MALME-3M melanoma; MDA-MB-231 breast; RXF 393 renal; SF-268 CNS; SF-295 CNS; SF-539 CNS; UACC-257 melanoma; M14 melanoma; HCT-15 colon; HT29 colon; SNB-75 CNS; SNB-19 CNS; U251 CNS; PC-3 prostate; SK-MEL-5 melanoma; UACC-62 melanoma; LOX IMVI melanoma; SK-MEL-28 melanoma.
Experiment in all cases: NCI-60 one-dose screen, 48 h (100 = growth as untreated, 0 = no growth, -100 = all killed)
Holding throughout (details): 10 µM unless noted

With `CCc1ccccc1NC(=O)/C(C#N)=C/c1ccc(OC)cc1`, the growth with DU-145 prostate was 100%; in the assay with K-562 leukemia, 99.5%; in the assay with MALME-3M melanoma, 104%; in the assay on MDA-MB-231 breast it was 105%; in the assay with RXF 393 renal it was 126%; in the assay on SF-268 CNS, 93.8%. Moreover, the growth in the assay on SF-295 CNS is 91.9%; with SF-539 CNS, 108%; in the assay on UACC-257 melanoma it was 108%; with M14 melanoma it was 99.1%; with HCT-15 colon, 101%; with HT29 colon it was 100%. Further, the growth was 99.3% in the assay with SNB-75 CNS; 111% with SNB-19 CNS; 106% in the assay with U251 CNS; 81.1% in the assay with PC-3 prostate; 96.3% with SK-MEL-5 melanoma; 81.6% with UACC-62 melanoma. The growth in the assay with LOX IMVI melanoma was 102%; in the assay with SK-MEL-28 melanoma, 92.9%.

`O=C(/C=C/c1ccco1)c1ccc(Nc2nc(Nc3ccc(F)cc3)nc(Nc3ccc(Cl)cc3)n2)cc1`: the growth in the assay with DU-145 prostate is 77%; in the assay on K-562 leukemia, 67.4%; with MALME-3M melanoma, 75.1%; in the assay on MDA-MB-231 breast, 55.1%; with RXF 393 renal, 35.6%; in the assay on SF-268 CNS it was 80.2%. Also, the growth in the assay on SF-295 CNS is 65.4%; with SF-539 CNS, 102%; in the assay on UACC-257 melanoma, 101%; in the assay with M14 melanoma, 84.5%; in the assay on HCT-15 colon, 78.5%; in the assay on HT29 colon it was 61.8%. Further, the growth is 62.5% in the assay with SNB-75 CNS; 107% in the assay on SNB-19 CNS; 73.2% with U251 CNS; 72.7% in the assay with PC-3 prostate; 73.8% with SK-MEL-5 melanoma; 81.7% with UACC-62 melanoma. In addition, the growth in the assay with LOX IMVI melanoma was 74.7%; in the assay with SK-MEL-28 melanoma it was 60.3%.

For the compound `COc1cccc(Nc2nccc(Nc3ccc4[nH]ncc4c3)n2)c1`, the growth with DU-145 prostate is -59.1% (active); in the assay on K-562 leukemia, -9.77% (active); in the assay with MALME-3M melanoma it was -48.7% (active); with MDA-MB-231 breast, 15%; with RXF 393 renal, 18.4%; with SF-268 CNS it was 26.3%. Besides, the growth in the assay on SF-295 CNS is 16.2%; with SF-539 CNS, 13.9%; in the assay on UACC-257 melanoma, 11.2%; with M14 melanoma, -74.2% (active); in the assay with HCT-15 colon, -26.6% (active); in the assay on HT29 colon it was -58.3% (active). For the same compound, the growth was 30.3% in the assay on SNB-75 CNS; 24.1% in the assay with SNB-19 CNS; -93.7% (active) with U251 CNS; -81.2% (active) in the assay on PC-3 prostate; -56.7% (active) in the assay with UACC-62 melanoma; -66.9% (active) with LOX IMVI melanoma. Further, in the assay on SK-MEL-28 melanoma, the growth was -42.6% (active).

Turning to `N#Cc1c(-c2ccccc2)cc(-c2ccc(Nc3nc(Nc4ccc(F)cc4)nc(Nc4ccc(F)cc4)n3)cc2)nc1N`, the growth in the assay with DU-145 prostate is 106%; with K-562 leukemia, 88.8%; in the assay on MALME-3M melanoma, 80.6%; with MDA-MB-231 breast, 73.2%; in the assay on RXF 393 renal, 53.6%; in the assay with SF-268 CNS it was 96.1%. The growth in the assay on SF-295 CNS is 65%; in the assay with SF-539 CNS it was 94.5%; in the assay with UACC-257 melanoma, 104%; with M14 melanoma, 108%; in the assay with HCT-15 colon, 100%; in the assay on HT29 colon, 94.1%. Besides, the growth in the assay with SNB-75 CNS is 87.1%; with SNB-19 CNS, 91.7%; in the assay on U251 CNS, 92%; in the assay on PC-3 prostate it was 75.8%; in the assay with UACC-62 melanoma, 98.6%; in the assay with LOX IMVI melanoma, 95.5%. Moreover, the growth with SK-MEL-28 melanoma was 90.1%.

In the case of `CC(C)(C)C(CCc1ccc(Cl)cc1)N1CCN(C2CCCCC2)CC1` (stereo not given), the growth in the assay with DU-145 prostate is 25.3%; in the assay with K-562 leukemia it was 9.18% (active); in the assay on MALME-3M melanoma, 83.4%; in the assay with MDA-MB-231 breast it was 12.3%; in the assay on RXF 393 renal it was 83.2%; with SF-268 CNS it was 43.8%. The growth with SF-295 CNS was 72.6%; in the assay with SF-539 CNS, 81.2%; in the assay with UACC-257 melanoma, 51.4%; in the assay with M14 melanoma, 31.9%; in the assay on HCT-15 colon, 38.1%; with HT29 colon, 12.6%. Also, the growth in the assay with SNB-75 CNS was 77.7%; with SNB-19 CNS, 70.6%; in the assay on U251 CNS it was 38.1%; in the assay with PC-3 prostate it was 27.7%; in the assay with SK-MEL-5 melanoma, 46.4%; in the assay on UACC-62 melanoma, 46.8%. Besides, in the assay with SK-MEL-28 melanoma, the growth was 83.1%.

Turning to `COc1ccc2[nH]c(O)c(C(=Nc3ccc(N(C)C(=O)CN4CCN(C)CC4)cc3)c3ccccc3)c2c1`, the growth in the assay with DU-145 prostate was 27.7%; in the assay on K-562 leukemia, 5.35% (active); with MALME-3M melanoma it was 43.5%; in the assay on MDA-MB-231 breast, 28.4%; with RXF 393 renal it was -25.1% (active); with SF-268 CNS, 30.7%. The growth in the assay with SF-295 CNS is 48.3%; in the assay on SF-539 CNS it was -38.9% (active); in the assay on UACC-257 melanoma, 65.9%; with M14 melanoma, 29.3%; in the assay with HCT-15 colon, 24.7%; in the assay on HT29 colon, 18%. For the same compound, the growth with SNB-75 CNS was -5.94% (active); in the assay on SNB-19 CNS, 57.5%; in the assay on U251 CNS, 45.1%; with PC-3 prostate, 56.6%; with SK-MEL-5 melanoma it was 67.3%; in the assay with UACC-62 melanoma, 75.3%. Besides, the growth in the assay on SK-MEL-28 melanoma is 42.4%.

Consider `CCN(CC)Cc1cccc(C(=O)OC)c1`, for which the growth in the assay with DU-145 prostate was 111%; with K-562 leukemia, 110%; with MALME-3M melanoma, 95.3%; in the assay on MDA-MB-231 breast, 100%; in the assay on RXF 393 renal it was 105%; in the assay on SF-268 CNS it was 104%. For the same compound, the growth was 97.8% with SF-295 CNS; 94% in the assay with SF-539 CNS; 73.4% in the assay on UACC-257 melanoma; 91.7% in the assay on M14 melanoma; 102% in the assay on HCT-15 colon; 106% in the assay with HT29 colon. Besides, the growth in the assay with SNB-75 CNS is 87.9%; in the assay with SNB-19 CNS, 101%; with U251 CNS, 96.3%; in the assay on PC-3 prostate, 78.1%; with UACC-62 melanoma, 103%; in the assay on LOX IMVI melanoma, 94.1%. Moreover, the growth in the assay with SK-MEL-28 melanoma was 104%.
